Assay results as given in ChEMBL document CHEMBL1961873, “Compounds: GSK PKIS; Assays: Nanosyn kinase panel” (2012).

Experiments:
[1] = target: Protein kinase C gamma type (Homo sapiens) (UniProt P05129); settings: at 1 µM;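 note: each value is an averaged percent inhibition of the enzyme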
[2] = target: T1, Protein kinase C iota type (Homo sapiens) (UniProt P41743); settings: at 0.1 µM
T1 sequence (whole entry): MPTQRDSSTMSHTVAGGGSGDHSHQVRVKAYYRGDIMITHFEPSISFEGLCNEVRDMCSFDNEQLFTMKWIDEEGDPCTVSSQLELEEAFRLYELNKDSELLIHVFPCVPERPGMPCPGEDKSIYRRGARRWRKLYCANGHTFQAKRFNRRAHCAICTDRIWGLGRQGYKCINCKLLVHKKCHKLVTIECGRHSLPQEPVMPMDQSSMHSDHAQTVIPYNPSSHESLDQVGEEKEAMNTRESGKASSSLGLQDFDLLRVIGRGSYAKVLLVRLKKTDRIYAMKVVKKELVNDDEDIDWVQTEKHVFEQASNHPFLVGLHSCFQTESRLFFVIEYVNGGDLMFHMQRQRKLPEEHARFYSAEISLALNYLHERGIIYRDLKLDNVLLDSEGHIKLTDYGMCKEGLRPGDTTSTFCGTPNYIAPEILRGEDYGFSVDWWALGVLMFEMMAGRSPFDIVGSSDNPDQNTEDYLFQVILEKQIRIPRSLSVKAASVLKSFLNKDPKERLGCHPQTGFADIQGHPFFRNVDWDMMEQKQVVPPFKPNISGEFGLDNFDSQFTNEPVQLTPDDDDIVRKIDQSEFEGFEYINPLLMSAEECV

[3] = target: T1, Protein kinase C iota type (Homo sapiens); settings: at 1 µM
[4] = target: Protein kinase C theta type (Homo sapiens) (UniProt Q04759); settings: at 0.1 µM
[5] = target: Protein kinase C theta type (Homo sapiens) (UniProt Q04759); settings: at 1 µM
[6] = target: Protein kinase C beta type (Homo sapiens) (UniProt P05771); settings: at 0.1 µM
[7] = target: Protein kinase C beta type (Homo sapiens) (UniProt P05771); settings: at 1 µM
[8] = target: T2, Serine/threonine-protein kinase D1 (Homo sapiens) (UniProt Q15139); settings: at 0.1 µM
T2 sequence (whole entry): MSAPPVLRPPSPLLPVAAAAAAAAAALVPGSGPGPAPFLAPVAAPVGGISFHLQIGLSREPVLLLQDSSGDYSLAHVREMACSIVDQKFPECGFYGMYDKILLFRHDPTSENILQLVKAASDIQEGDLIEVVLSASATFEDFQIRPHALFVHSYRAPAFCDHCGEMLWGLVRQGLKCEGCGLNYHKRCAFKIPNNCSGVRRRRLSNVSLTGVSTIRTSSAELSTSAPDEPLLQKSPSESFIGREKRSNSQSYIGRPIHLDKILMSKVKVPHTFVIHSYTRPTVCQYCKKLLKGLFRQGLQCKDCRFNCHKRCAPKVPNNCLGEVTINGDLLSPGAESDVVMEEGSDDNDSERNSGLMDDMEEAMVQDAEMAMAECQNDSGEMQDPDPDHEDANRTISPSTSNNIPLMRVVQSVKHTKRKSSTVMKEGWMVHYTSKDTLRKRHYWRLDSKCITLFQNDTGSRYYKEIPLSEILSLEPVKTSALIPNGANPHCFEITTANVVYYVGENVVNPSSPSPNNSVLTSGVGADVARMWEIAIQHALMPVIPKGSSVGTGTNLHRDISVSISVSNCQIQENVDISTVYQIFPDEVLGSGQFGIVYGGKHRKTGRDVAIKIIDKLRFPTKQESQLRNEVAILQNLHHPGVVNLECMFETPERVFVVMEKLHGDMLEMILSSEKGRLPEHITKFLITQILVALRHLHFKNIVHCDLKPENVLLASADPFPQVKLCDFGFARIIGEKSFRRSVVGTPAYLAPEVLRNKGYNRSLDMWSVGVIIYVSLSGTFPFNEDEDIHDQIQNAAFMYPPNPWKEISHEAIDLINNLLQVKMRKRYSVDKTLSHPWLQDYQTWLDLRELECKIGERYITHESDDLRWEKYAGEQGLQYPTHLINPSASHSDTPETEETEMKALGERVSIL

[9] = target: T2, Serine/threonine-protein kinase D1 (Homo sapiens); settings: at 1 µM
[10] = target: T3, Serine/threonine-protein kinase D2 (Homo sapiens) (UniProt Q9BZL6); settings: at 0.1 µM
T3 sequence (whole entry): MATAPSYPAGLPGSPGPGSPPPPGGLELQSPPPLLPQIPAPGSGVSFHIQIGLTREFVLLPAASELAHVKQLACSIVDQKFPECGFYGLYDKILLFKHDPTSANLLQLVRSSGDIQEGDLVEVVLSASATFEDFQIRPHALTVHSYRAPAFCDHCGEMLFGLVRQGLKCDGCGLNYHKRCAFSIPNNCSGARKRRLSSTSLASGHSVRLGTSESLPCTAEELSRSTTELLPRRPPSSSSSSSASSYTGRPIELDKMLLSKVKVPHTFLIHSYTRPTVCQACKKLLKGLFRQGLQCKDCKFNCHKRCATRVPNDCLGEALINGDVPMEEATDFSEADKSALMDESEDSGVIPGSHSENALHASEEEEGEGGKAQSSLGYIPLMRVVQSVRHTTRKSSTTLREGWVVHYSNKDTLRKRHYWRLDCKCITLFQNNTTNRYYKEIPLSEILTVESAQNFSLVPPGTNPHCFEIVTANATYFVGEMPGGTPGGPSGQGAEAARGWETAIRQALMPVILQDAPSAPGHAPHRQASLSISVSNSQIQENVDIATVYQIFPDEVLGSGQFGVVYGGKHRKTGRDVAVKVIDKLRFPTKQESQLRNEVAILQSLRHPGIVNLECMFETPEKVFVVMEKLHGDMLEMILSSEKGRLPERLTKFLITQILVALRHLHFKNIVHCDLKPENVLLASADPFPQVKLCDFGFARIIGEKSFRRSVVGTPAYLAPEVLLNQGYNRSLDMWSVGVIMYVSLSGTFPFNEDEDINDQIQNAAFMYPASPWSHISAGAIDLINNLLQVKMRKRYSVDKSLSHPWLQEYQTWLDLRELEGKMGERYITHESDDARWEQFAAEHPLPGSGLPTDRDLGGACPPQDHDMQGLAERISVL

[11] = target: T3, Serine/threonine-protein kinase D2 (Homo sapiens); settings: at 1 µM
[12] = target: T4, Serine/threonine-protein kinase D3 (Homo sapiens) (UniProt O94806); settings: at 0.1 µM
T4 sequence (whole entry): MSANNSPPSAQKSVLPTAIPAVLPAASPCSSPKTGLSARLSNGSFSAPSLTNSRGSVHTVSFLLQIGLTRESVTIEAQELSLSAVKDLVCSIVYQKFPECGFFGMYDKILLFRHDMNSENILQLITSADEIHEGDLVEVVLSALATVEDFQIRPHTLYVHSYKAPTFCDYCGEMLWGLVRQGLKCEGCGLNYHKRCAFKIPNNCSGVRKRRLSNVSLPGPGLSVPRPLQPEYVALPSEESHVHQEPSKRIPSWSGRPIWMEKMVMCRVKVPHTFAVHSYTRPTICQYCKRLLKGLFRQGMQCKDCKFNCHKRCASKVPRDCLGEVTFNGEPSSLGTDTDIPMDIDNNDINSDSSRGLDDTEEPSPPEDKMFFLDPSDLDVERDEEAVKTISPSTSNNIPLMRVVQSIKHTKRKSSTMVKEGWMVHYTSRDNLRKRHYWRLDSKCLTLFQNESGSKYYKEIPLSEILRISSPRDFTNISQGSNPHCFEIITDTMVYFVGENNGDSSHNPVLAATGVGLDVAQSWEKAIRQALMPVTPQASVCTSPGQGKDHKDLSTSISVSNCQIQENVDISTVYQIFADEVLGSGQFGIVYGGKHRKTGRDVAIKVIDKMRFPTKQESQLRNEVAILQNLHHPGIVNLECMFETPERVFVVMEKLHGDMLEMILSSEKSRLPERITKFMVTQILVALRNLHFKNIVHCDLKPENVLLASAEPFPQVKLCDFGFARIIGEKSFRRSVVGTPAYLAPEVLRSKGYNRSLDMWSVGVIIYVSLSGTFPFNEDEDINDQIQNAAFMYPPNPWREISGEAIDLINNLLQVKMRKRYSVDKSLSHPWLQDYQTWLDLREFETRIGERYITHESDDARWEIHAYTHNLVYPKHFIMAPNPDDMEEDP

[13] = target: T4, Serine/threonine-protein kinase D3 (Homo sapiens); settings: at 1 µM
[14] = target: T5, cGMP-dependent protein kinase 1 (Homo sapiens) (UniProt Q13976); settings: at 0.1 µM
T5 sequence (whole entry): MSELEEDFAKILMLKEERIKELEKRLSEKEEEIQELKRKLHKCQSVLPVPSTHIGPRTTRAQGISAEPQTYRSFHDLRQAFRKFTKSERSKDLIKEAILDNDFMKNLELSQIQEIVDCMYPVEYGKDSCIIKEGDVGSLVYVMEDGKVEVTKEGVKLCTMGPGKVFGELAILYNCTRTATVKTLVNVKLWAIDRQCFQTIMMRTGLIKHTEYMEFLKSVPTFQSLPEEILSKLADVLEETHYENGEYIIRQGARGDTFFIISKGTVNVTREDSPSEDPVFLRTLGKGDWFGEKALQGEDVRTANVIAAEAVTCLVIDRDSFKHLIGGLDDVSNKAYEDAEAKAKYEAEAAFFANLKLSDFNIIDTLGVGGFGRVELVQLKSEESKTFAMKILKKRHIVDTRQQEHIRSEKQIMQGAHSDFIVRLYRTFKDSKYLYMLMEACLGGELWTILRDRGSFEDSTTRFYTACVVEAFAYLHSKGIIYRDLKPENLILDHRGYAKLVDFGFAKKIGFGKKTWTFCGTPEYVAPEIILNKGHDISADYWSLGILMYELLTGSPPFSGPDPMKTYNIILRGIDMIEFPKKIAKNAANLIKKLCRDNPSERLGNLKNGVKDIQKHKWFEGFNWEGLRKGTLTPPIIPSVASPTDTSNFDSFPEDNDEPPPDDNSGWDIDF

[15] = target: T5, cGMP-dependent protein kinase 1 (Homo sapiens); settings: at 1 µM
[16] = target: T6, cGMP-dependent protein kinase 2 (Homo sapiens) (UniProt Q13237); settings: at 0.1 µM
T6 sequence (whole entry): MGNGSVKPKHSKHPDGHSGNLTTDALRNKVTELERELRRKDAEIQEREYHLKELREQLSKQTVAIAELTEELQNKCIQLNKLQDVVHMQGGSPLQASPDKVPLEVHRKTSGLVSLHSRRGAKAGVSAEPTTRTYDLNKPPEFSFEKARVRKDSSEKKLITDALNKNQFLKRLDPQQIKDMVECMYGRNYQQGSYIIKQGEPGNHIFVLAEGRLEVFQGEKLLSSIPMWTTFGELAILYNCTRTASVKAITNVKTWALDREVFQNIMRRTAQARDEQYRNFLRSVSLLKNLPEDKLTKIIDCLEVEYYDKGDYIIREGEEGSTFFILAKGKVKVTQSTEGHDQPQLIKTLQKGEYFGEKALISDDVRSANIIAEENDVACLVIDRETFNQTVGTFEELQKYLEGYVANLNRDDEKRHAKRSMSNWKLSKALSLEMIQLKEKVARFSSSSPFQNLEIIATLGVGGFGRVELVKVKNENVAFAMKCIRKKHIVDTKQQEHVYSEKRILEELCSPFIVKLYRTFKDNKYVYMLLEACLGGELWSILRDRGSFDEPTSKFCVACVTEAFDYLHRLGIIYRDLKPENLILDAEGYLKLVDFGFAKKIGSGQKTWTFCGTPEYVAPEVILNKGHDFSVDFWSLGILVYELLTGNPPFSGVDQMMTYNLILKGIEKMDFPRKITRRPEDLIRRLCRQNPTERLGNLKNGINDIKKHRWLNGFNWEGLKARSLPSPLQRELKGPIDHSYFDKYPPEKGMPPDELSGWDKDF

[17] = target: T6, cGMP-dependent protein kinase 2 (Homo sapiens); settings: at 1 µM
[18] = target: T7, cAMP-dependent protein kinase catalytic subunit PRKX (Homo sapiens) (UniProt P51817); settings: at 0.1 µM
T7 sequence (whole entry): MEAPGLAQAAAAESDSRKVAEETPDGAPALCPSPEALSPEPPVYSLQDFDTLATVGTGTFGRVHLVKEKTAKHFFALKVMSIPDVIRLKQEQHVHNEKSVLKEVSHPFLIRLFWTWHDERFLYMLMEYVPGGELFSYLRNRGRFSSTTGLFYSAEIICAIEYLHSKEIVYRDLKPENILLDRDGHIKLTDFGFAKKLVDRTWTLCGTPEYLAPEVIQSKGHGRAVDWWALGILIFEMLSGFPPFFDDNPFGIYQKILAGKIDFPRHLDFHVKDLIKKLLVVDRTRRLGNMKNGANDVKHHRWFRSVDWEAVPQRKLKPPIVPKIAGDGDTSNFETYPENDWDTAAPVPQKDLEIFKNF

[19] = target: T7, cAMP-dependent protein kinase catalytic subunit PRKX (Homo sapiens); settings: at 1 µM
[20] = target: Rho-associated protein kinase 1 (Homo sapiens) (UniProt Q13464); settings: at 0.1 µM;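 note: values are mean percent inhibition of ROCK1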
Rho-associated protein kinase 1 (Homo sapiens), sequence (Q13464 2-1354 limits assumed): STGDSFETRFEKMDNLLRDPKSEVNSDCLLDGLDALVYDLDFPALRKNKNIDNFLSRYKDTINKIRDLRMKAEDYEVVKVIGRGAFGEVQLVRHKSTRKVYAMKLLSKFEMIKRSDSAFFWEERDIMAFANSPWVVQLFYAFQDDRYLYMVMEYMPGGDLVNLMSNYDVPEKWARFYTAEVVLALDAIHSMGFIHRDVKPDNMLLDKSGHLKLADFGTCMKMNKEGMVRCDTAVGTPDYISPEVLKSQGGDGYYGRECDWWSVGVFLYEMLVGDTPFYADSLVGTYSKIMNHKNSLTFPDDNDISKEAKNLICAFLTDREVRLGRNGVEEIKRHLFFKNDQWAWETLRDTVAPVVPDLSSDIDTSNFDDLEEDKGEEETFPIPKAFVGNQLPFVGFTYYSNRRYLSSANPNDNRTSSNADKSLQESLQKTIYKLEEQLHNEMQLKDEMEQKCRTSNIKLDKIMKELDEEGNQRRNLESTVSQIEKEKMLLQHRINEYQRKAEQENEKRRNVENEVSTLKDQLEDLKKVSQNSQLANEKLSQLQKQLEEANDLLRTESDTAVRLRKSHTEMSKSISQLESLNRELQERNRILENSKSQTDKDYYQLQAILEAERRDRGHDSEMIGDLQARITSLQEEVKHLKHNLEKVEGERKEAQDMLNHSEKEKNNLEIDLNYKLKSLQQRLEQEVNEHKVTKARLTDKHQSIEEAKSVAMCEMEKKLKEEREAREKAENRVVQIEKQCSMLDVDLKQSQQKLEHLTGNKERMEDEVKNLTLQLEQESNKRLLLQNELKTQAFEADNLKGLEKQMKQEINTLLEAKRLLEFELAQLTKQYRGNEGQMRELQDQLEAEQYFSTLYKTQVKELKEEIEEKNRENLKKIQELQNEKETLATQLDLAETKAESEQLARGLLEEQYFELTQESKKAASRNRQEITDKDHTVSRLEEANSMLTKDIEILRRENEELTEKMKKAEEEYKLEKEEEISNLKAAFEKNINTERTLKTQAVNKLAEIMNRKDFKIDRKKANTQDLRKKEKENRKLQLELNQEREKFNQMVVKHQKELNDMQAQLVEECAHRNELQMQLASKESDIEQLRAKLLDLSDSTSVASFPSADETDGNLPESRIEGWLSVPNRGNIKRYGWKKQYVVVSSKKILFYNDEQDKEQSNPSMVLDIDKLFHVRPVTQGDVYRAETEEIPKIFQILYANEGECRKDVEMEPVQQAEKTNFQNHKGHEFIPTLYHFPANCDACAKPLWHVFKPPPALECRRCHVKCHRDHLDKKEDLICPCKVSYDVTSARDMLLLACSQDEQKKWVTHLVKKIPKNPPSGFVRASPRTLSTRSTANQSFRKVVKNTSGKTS

Protein kinase C theta type (Homo sapiens), sequence (Q04759 whole entry, looked up): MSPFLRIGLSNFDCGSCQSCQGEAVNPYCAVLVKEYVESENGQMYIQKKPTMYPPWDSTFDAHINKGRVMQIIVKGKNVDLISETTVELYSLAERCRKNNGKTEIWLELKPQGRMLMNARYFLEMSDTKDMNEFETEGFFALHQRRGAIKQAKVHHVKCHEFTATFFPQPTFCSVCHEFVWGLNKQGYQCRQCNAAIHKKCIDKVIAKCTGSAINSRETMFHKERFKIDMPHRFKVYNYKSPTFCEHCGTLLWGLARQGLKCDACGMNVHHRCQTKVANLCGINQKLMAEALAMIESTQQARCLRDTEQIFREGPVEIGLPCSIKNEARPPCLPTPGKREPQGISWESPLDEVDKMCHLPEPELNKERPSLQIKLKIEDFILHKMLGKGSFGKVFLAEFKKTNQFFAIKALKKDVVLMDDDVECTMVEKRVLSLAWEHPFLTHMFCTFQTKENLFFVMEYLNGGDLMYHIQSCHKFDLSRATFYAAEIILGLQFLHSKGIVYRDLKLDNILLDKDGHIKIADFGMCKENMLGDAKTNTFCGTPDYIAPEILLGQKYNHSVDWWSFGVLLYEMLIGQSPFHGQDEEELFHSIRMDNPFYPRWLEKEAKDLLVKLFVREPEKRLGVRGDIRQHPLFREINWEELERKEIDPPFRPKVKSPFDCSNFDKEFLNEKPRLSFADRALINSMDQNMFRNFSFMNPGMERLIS
Protein kinase C beta type (Homo sapiens), sequence (P05771 2-671 limits assumed): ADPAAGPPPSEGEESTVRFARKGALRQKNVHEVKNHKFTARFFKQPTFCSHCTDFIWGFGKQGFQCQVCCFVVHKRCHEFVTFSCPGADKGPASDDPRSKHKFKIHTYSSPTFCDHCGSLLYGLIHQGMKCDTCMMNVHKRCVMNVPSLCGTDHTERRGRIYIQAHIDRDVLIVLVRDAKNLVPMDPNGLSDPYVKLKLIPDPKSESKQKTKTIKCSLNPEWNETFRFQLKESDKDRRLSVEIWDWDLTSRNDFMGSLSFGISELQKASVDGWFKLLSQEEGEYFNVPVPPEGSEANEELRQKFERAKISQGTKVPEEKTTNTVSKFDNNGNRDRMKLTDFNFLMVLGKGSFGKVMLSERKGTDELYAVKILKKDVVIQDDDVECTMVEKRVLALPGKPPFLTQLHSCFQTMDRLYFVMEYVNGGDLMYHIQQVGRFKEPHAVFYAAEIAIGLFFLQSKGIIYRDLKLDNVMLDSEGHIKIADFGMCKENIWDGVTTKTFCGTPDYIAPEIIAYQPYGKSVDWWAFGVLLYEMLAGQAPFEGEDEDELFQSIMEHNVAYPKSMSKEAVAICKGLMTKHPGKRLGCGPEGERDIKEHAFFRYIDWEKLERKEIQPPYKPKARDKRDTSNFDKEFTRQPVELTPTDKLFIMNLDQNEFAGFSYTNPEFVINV

Compound | inhibition [1] | inhibition [2] | inhibition [3] | inhibition [4] | inhibition [5] | inhibition [6] | inhibition [7] | inhibition [8] | inhibition [9] | inhibition [10] | inhibition [11] | inhibition [12] | inhibition [13] | inhibition [14] | inhibition [15] | inhibition [16] | inhibition [17] | inhibition [18] | inhibition [19] | inhibition [20]
NC(=O)c1cccc(Nc2nccc(Nc3cccc(F)c3)n2)c1 | 4.93% | -0.38% | -1.03% | 0.79% | 0.72% | 2.1% | 4.84% | 1.93% | 4.25% | 0.71% | 0.2% | 0.7% | 1.01% | 0.12% | -0.32% | 0.77% | 0.47% | 1.19% | 0.35% | 0.28%
Cc1cc(-c2ccccn2)cc(C)c1/C=C/c1cncc(-c2nn[nH]n2)c1 | 2.83% | 0.86% | 1.38% | 1.86% | 3.08% | 1.2% | 2.79% | 6.68% | 11% | 6.87% | 12.2% | 6.27% | 12.1% | 3.51% | 5.76% | 2.46% | 5.89% | 2% | 2.53% | 2.04%
Cc1ccc(NC(=O)CC2CC2)cc1-c1ccc(C(=O)NCC2CC2)cc1 | 6.55% | 0.93% | -0.03% | 2.09% | 2.23% | 1% | 2.35% | 2.3% | 3.9% | 2.89% | 3.78% | 3.15% | 3.66% | 2.45% | 1.88% | 1.38% | 2.64% | 1.92% | 2.19% | 1%
